Biological target: FAM55C
Test: pooled miR-30 sensor sort-seq; sequence = guide strand
Conditions: shRNA

Row | Sequence | sensor-assay potency score (higher = more potent)
1 | TTGAGATAGTTCTAGACTGTTA | -0.125
2 | AAACACTCTACTACCAACCAAA | -0.932
3 | TTCAAGATGACAAAGTAGCTGG | 0.358
4 | TTAAACTCCACTAAATCTGGAA | -0.0245
5 | TTTGGTTTGAAGCAGAACCAGG | -1.09
6 | TTAGTTTCTTTTATTCTCCTGG | 0.337
7 | TTTATCTTCCTGTAAGCGCTGA | 0.412
8 | TATAATATCGTAGCATTCTTTA | -1.01
9 | TAAGCTACAAACACTCTACTAC | 0.449
10 | TTTCTTTGTAAGCACTCTGTAA | -0.921
11 | TAGTTTCAGAAATTCTTCCTGA | 0.381
12 | TTACACAAAAGTCAATTCCTAA | -0.448

Biological target: FAM57A
Test: as above
Conditions: shRNA

Row | Sequence | sensor-assay potency score (higher = more potent)
13 | TTTAGCTGAATCAGAACCCTGC | 0.947
14 | TTGCAGTAGAATGGGATGCTGA | -0.668
15 | TTCGACTTAGGAAGTTTCGAAG | -0.637
16 | ATCACGTCGTCGCAGGAGCGAA | -1.8
17 | TGCACCGAGGAAACCAGCCTGG | -1.21
18 | TTGGGGAGTGTCAAAGAGCCGG | -1.25
19 | TTTCGACTTAGGAAGTTTCGAA | -0.112
20 | TTGGAGCAGGCTTAGTCCCTGC | -0.863
21 | TGATGTGTGATCATGAGGCGGT | 0.245
22 | ATCATCACGCAGTCGGTGCGGC | -0.575
23 | TAGGAAGTTTCGAAGAGTGAGG | -0.893
24 | TAGGACCAGTACATGAAGGGGA | 0.407

Biological target: FAM58A
Test: as above
Conditions: shRNA

Row | Sequence | sensor-assay potency score (higher = more potent)
25 | TTGTAGTCAAAGTCCTCTCAAA | -0.91
26 | TTGATGATGTCACGAGTCCGCA | -0.773
27 | ATTGATGATGTCACGAGTCCGC | -0.413
28 | ATCGATTTCATGACTTTCCTTT | 0.417
29 | TAGGGATTCAGTCTCATCGATT | -1.22
30 | TTGGTCTCGCAAAAGAACTTAT | -0.839
31 | TTGAAGACATGGCAATCAGGTA | -0.548
32 | TATGGTAAATGGTGCAAGCAGT | -0.754
33 | TCTCGCAAAAGAACTTATGGTA | -0.0793
34 | TTGGGTTAAAGTACCTGTTGGA | 0.579
35 | TAGTGGAGCAGGTACTTGTGTG | -1.12
36 | TTGGACACATTGATGATGTCAC | -0.0439

Reference: the OligoGym collection
